# Screens as filed in PubChem BioAssay.
# An excerpt weighted towards active compounds, which were near 2.3% of everything screened.
# TDP43 rescue: TDP-43 toxicity inhibition in yeast; 410,000 tested, 1.8% active; Potency, µM (highest dose often 46.1 µM), for inactives: top-dose growth rescue (activation), usual class: activators; TDP-43 expressing yeast growth rescue, BacTiter-Glo, 24 h; AID 652104; also: potency is read from the fitted curve at half-maximal effect; % of control where 0% means no effect; nearly all actives have a fitted effect of over 50% in size
#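 Cell-based yeast growth screen: TDP-43 expression induced in galactose, inoculum OD600=0.02 after raffinose pregrowth to mid-log. Read-out BacTiter-Glo luminescence at 24 hr, 30 deg C; inhibition of toxicity seen as signal increase.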
# MmCpn inh: inhibitors of Methanococcus maripaludis chaperonin TRiC (MmCpn); purified Mm-Cpn ATPase, ADP Transcreener TR-FRET; Potency, µM (titrated, usually from 76.9 µM), for the others: top-dose activity, negative = inhibition, usual class: inhibitors; 330,000 tested, 0.031% active; AID 504842; also: potency is read from the fitted curve at half-maximal effect; % is scaled to controls: 0 for no effect and ±100 for the full control effect; nearly all actives have a fitted effect of over 80% in size
#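 TR-FRET (320 nm excitation; 590 and 665 nm emission) reports ADP made from 10 uM ATP by 25 nM enzyme; compounds were preincubated 10 min, reaction run 30 min, both at 37°C.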
# Abeta yeast res: compounds reversing amyloid beta toxicity in yeast. yeast expressing A-beta42, growth rescue, OD600, 48 h; response scale: 0% DMSO, 100% iron-clioquinol control. Potency, µM (series often up to 46.1 µM), actives largely listed as activators. 410,000 tested, 0.063% active; also: potency is read from the fitted curve at half-maximal effect; nearly all actives have a fitted effect of over 55% in size
#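 Yeast growth medium received pinned compounds, then yeast cells expressing toxic A-beta were added; plates incubated at 30 C for 48 hr. Growth read as absorbance at 600 nm, normalized to DMSO and equimolar FeCl3 plus clioquinol controls.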
# FUS suppressor: suppressors of FUS proteinopathy in yeast. S. cerevisiae FUS-expressing, growth rescue, OD600, 24 h. Potency, µM (doses to about 76.6 µM), actives largely listed as activators. 390,000 tested, 0.24% active. AID 1347120;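 also: potency is read from the fitted curve at half-maximal effect; plate controls were DMSO vehicle for no effect and reference control for full effect; nearly all actives have a fitted effect of over 55% in size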
#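 FUS-expressing yeast, raffinose-pregrown, induced in 2% galactose minimal medium at OD 0.005; compounds in a dilution series, 24hr at 30C. Growth restoration read as absorbance at 600 nm. CP55940 positive control, DMSO negative.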
# aSyn rescue: rescues yeast growth from alpha-synuclein toxicity; Yeast expressing alpha-synuclein, growth rescue, BacTiter-Glo, 24 h; Potency, µM (titrated, usually from 46.1 µM), for inactives: top-dose growth rescue (activation), most hits filed as activators; 370,000 tested, 0.14% active; AID 652106; also: potency is read from the fitted curve at half-maximal effect; % of control where 0% means no effect; nearly all actives have a fitted effect of over 65% in size
#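 Readout is rescue of growth in alpha-synuclein-expressing yeast, so inhibitors of toxicity appear as activators. Growth after 24 hr at 30 deg C in galactose medium is quantified by luminescence.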
# CCT modulator: modulators of cytosolic chaperonin (CCT/TRiC) activity; activity change, % (test concentration not listed), hits read low; purified chaperonin ATPase assay, HTRF ADP detection, 30 min; 360,000 tested, 0.3% active; in the data active = activity change below about -30%; also: % is scaled to controls: 0 for no effect and ±100 for the full control effect
#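 First, chaperonin was dispensed at 40 nM or 20 nM final depending on batch activity. Next, compounds were pinned at 76 uM and ATP added at 10 uM. After 30 min at 37 °C, ADP detection reagents ran 30 min at ambient temperature.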
# Starred values were filed as active, the others as inactive; i = inactive; ? = inconclusive; / = no result given. Unless noted, calls follow the shape of the dose curve; as a rule, active = well fitted curve in the direction sought with a large enough effect; inconclusive = small, poorly fitted or top-dose-only effect, or another doubt; inactive = no such curve, though single readings can be large; an effect the other way counts as inactive or inconclusive.
SMILES,TDP43 rescue,MmCpn inh,Abeta yeast res,FUS suppressor,aSyn rescue,CCT modulator
Cc1nc(-c2ccc(Br)cc2)ccc1C(=O)O,16µM*,-5%,i,/,-9%,-2
Cc1ccc(C(=O)NC2CCCCN(Cc3ccc(Cl)cc3)C2=O)c(C)c1 (stereo not given),/,/,/,i,/,/
CN(C)c1ccc(/C=C/c2sc3ccccc3[n+]2CCCCI)cc1,/,/,/,/,-49%,/
O=C(NCCc1ccccc1)c1ccc(CSc2nc3cccnc3n2Cc2ccccc2F)cc1,2%,/,i,i,/,/
Cc1ccc2c(CC(=O)Nc3nc(C)cs3)coc2c1,11µM*,0%,?,i,-12%,2
C#CCOCCOCCOCCNc1nc(N2CCOCC2)nc(N2CCN(C(=O)[C@H](CCC(=O)O)n3cc(C(N)CC(C)C)nn3)CC2)n1 (stereo not given in full),/,/,/,i,/,/
c1ccc(-c2cccc(CNc3nc(-c4ccccn4)nnc3-c3ccccc3)c2)cc1,/,/,/,32µM*,/,/
Cc1ccc(NC(=O)/C=C\C(=O)O)c([N+](=O)[O-])c1,?,1%,i,/,-6%,1
COc1ccc(-c2nc(CCNS(=O)(=O)c3ccc4c(c3)OCCO4)cs2)cc1,13µM*,-3%,i,i,-16%,1
Cc1ccc(CCNC(=O)C2CCN(Cc3nc(-c4ccccc4C)oc3C)CC2)cc1,-8%,/,i,i,/,/
CC1=C(C(=O)OCc2ccccc2)C(c2ccccc2Cl)NC(=O)N1CCCCCC(=O)O (stereo not given),35µM*,0%,i,i,-3%,0
O=Cc1ccc(/C=C2\C=Cc3ccccc32)cc1,/,/,/,/,-1%,/
O=C1C=C(c2cnc3ccccc3c2)C[C@@H](c2ccc3c(c2)OCO3)C1,16µM*,-4%,i,i,6%,2
CC1(C)CC(=O)C=C(Nc2ccccc2NC(=O)c2cc(F)ccc2F)C1,/,/,/,i,/,/
CN(C)c1ccc(/C=C2\C=Cc3ccccc32)cc1N,/,/,/,/,2%,/
N#Cc1nc(-c2cccc3ccccc23)oc1NCC#CCOC(=O)c1cccs1,/,-8%,/,/,/,/
Cc1nc(/C(N)=N/OC(=O)c2cccc(Cl)c2)c(C(F)(F)F)o1,20µM*,-1%,i,i,1%,-3
OCCNc1nc(-c2cccs2)nc2ccccc12,/,/,/,/,-6%,/
COc1ccc(NC(=O)C(Cc2ccccc2)n2cccc2)cc1 (stereo not given),5%,0%,i,i,-2%,-5
CCCCN(CCCC)C(=O)c1cc2c(=O)n3cccc(C)c3nc2s1,22µM*,/,i,?,/,/
CCc1c(-c2ccccc2F)ncn1Cc1cccc(-c2ccccc2)c1,20µM*,/,i,?,-23%,/
CC(C)COC(=O)NCCOC(=O)Nc1cccc(Cl)c1,25µM*,0%,i,i,4%,1
C=CCN(c1ccccc1)S(=O)(=O)c1cccc(C(=O)Nc2ccncc2)c1,-9%,-1%,i,i,-3%,-3
COc1ccc(OC)c(C(=O)COC(=O)c2cc(C)oc2C)c1,-7%,-3%,i,i,8%,0
O=C(NCCc1ccc(Cl)cc1)c1ccc2c(c1)ncn2C1CCCCC1,/,/,/,i,/,/
SMILES,TDP43 rescue,MmCpn inh,Abeta yeast res,FUS suppressor,aSyn rescue,CCT modulator
COc1ccccc1-c1cc(C(=O)N2CCN(c3ccccc3)CC2)no1,18µM*,1%,i,?,11%,0
CCN(CC)CC(C)CNC(=O)c1cc(-c2ccc(Br)s2)nc2ccccc12 (stereo not given),2%,/,i,i,/,/
CC(=O)Oc1ccc(-c2csc(Nc3ccccn3)n2)cc1,13µM*,/,i,i,-30%,-1
CC(=O)c1cccc(NC(=O)COC(=O)c2ccccc2OCc2cccc(Br)c2)c1,/,/,/,/,-11%,/
CC(=NNC(=S)N1CC2CCC(CC2)C1)c1ccccn1,22µM*,/,i,i,22%,-2
Cc1nc2c(nc1C)C(=O)c1ccccc1C2=O,18µM*,/,i,/,-9%,-1
COc1cc(C(O)c2nc(-c3ccc(F)cc3OC)cs2)ccc1F (stereo not given),25µM*,/,i,i,?,0
Cc1[nH]nc(-c2ccc(O)cc2O)c1-c1ccc(Cl)cc1,20µM*,-4%,i,i,1%,-1
Clc1ccccc1Nc1nc(-c2cccnc2)cs1,6%,-1%,i,i,-9%,2
Cc1c(C(=O)N2CCN(c3ccccn3)CC2)cccc1[N+](=O)[O-],13%,1%,i,i,0%,-4
Cc1ccc2onc(CNC(=O)N3CCN(c4cccc(C)c4C)CC3)c2c1,20µM*,/,i,?,/,/
Oc1ccc(Nc2ccc3ccccc3c2)cc1,22µM*,/,i,i,-22%,0
Cc1cccc2cc(CN(Cc3ccccc3)Cc3nnnn3Cc3ccccc3)c(=O)[nH]c12,/,/,/,/,6%,/
Cc1nnc(SCc2nnc(-c3cccs3)o2)n1Cc1ccccc1,15%,0%,i,i,12%,-8
CCCCn1c(-c2cccs2)nc2nc3ccccc3nc21,13µM*,-15%,i,i,5%,-1
